Results filed as inconclusive are left out. Activity calls are given as the source filed them. The call rests on the fitted dose curve; in most records, active means well fitted inhibition curve with a large enough effect; inconclusive means small, poorly fitted or top-dose-only effect; inactive means flat fitted curve, though single readings scatter.
On the % scale 0 is the no-effect control and ±100 the full control effect; potency means the concentration at half of the fitted maximal effect.

For the assay, the system named is NIH3T3. Description: Cytotoxic Profiling of Annotated Libraries Using Quantitative High-Throughput Screening (AID 1296008). Further: nearly all actives have a fitted effect of over 60% in size. The note with it: Five cell lines viability, CellTiter-Glo ATP luminescence, 48-72 h; max response: hits give low values. The method in brief:
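Cells exposed to compounds for 48 or 72 hr at 37 degrees Celsius. Viability read as ATP-coupled luminescence with CellTiter-Glo after 10 min at room temperature.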
For `O=C(O)/C=C/c1ccc(O)c(O[C@@H]2O[C@H](CO)[C@@H](O)[C@H](O)[C@H]2O)c1`, the max response was 4.37% (inactive). As to `CN(C)CC1CCOC1(c1ccccc1)c1ccccc1` (stereo unspecified), the molecule was classed as inactive. For the molecule `O=C1CC2(CCCC2)[C@H](O)C(=O)N1CCCCN1CCN(c2ncccn2)CC1`, the max response is -13.6% (inactive).

As to `CC(C)/C=C1\NC(=O)C(C(C)C)n2c1nc1c(c2=O)C=CC=CO1` (stereo unspecified), the molecule was called inactive. Regarding `CCC(C)C(=O)O[C@H]1CCC=C2C=C[C@H](C)[C@H](CC[C@@H](O)C[C@@H](O)CC(=O)O)[C@H]21` (stereo partly specified), the max response was -16.9% (inactive). In the case of `COc1cc(O)cc(C)c1C(=O)OC1C(CO)OC(OC2C(O)C(O)C(O)C(O)C2O)C(O)C1O` (stereo unspecified), the max response is -8.82% (inactive). As for `Cc1cc(O)c(-c2ccc([C@@H](C)CN(C)C)cc2)c2c1[nH]c(=O)c1sccc12`, the Potency is 231 nM (active). On to `C=CC1C(OC2OC(CO)C(O)C(O)C2O)OC=C2C(=O)N3C(C(=O)O)Cc4c([nH]c5ccccc45)C3CC21` (stereo unspecified), for which the max response was -3.8% (inactive). On the same count and under the same terms, the value for `C=C1OC2CC(C(=O)O)C=CC2NC1=O` (stereo unspecified) was 0.0418% (inactive); that for `C=CC1C(OC2OC(CO)C(O)C(O)C2O)OC=C(C(=O)OC)C1CC1CC(=O)CC(CCc2ccc(O)cc2)O1` (stereo unspecified) was -7.36% (inactive); that for `CCOC(=O)CCN(C(=O)c1ccc2c(c1)nc(CNc1ccc(C(=N)N)cc1)n2C)c1ccccn1` was -4.58% (inactive).

(Values after PubChem BioAssay (NCATS).)
